Test results as given in article PMC5540273 (PLoS ONE, 2017).

Key:
Conditions in all cases: concentration: 1 μM, replicates: in singlicate; n = 1
MRCKA = tested on: MRCKA
MRCKB = tested on: T1, MRCKB
T1 construct: gene CDC42BPB

MST1R = tested on: MST1R
MST1 = tested on: T2, MST1
T2 construct: gene STK4

MST2 = tested on: T3, MST2
T3 construct: gene STK3

MST3 = tested on: T4, MST3
T4 construct: gene STK24

MST4 = tested on: MST4
MTOR = tested on: MTOR
MUSK = tested on: MUSK
MYLK2 = tested on: MYLK2
MYLK4 = tested on: MYLK4
MYLK = tested on: MYLK
MYO3A = tested on: MYO3A
MYO3B = tested on: MYO3B
NDR1 = tested on: T5, NDR1
T5 construct: gene STK38

NDR2 = tested on: NDR2
NEK10 = tested on: NEK10
NEK11 = tested on: NEK11
NEK1 = tested on: NEK1
NEK2 = tested on: NEK2
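Note: KINOMEscan kinase panel screen.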

Row | SMILES | %Inh (MRCKA) [%] | %Inh (MRCKB) [%] | %Inh (MST1R) [%] | %Inh (MST1) [%] | %Inh (MST2) [%] | %Inh (MST3) [%] | %Inh (MST4) [%] | %Inh (MTOR) [%] | %Inh (MUSK) [%] | %Inh (MYLK2) [%] | %Inh (MYLK4) [%] | %Inh (MYLK) [%] | %Inh (MYO3A) [%] | %Inh (MYO3B) [%] | %Inh (NDR1) [%] | %Inh (NDR2) [%] | %Inh (NEK10) [%] | %Inh (NEK11) [%] | %Inh (NEK1) [%] | %Inh (NEK2) [%]
1 | Oc1ccc2ncnc(Nc3ccc(OCc4ccccc4)cc3)c2c1 [GI262866] | 12 | 0 | 13 | 59 | 0 | 0 | 0 | 11 | 17 | 0 | 3 | 0 | 0 | 0 | 0 | 0 | 0 | 0 | 0 | 0
2 | C[C@H]1CC[C@@H](C(=O)Nc2ccccc2)CN1c1cc(-c2ccc3c(N)n[nH]c3c2)nc(N)n1 [GSK2283293] | 65 | 0 | 17 | 0 | 0 | 0 | 0 | 8 | 13 | 1 | 0 | 40 | 7 | 0 | 13 | 0 | 0 | 0 | 0 | 0
3 | CSc1nn2c(=O)cc(N3CCOCC3)nc2n1Cc1cccc(Cl)c1Cl [GSK2347225] | 29 | 4 | 59 | 6 | 0 | 4 | 0 | 28 | 16 | 15 | 4 | 12 | 0 | 0 | 23 | 0 | 29 | 0 | 0 | 0
4 | CN1CCC(n2cnc(-c3ccc(F)cc3)c2-c2ccnc(NC3CCNCC3)n2)CC1 [SB-229482] | 6 | 0 | 33 | 3 | 24 | 0 | 0 | 0 | 0 | 21 | 11 | 5 | 14 | 0 | 0 | 0 | 13 | 0 | 0 | 0
5 | CCc1nc(-c2cccc(C)c2)c(-c2ccnc(NC(=O)c3ccccc3)c2)s1 | 0 | 0 | 32 | 11 | 12 | 8 | 9 |  | 0 | 0 | 0 | 18 | 65 | 0 | 0 | 22 | 6 | 0 | 0 | 0
6 | CSc1ccc(NC2=C(c3ccccc3Cl)C(=O)NC2=O)cc1 [SB-342411] | 0 | 0 | 27 | 6 | 0 | 0 | 8 | 13 | 0 | 8 | 10 | 4 | 0 | 0 | 31 | 0 | 29 | 0 | 75 | 8
7 | Cl.Cl.c1ccc(-c2cc3ccncc3cc2OC2CCNCC2)cc1 [GSK1122999] | 52 | 17 | 53 | 21 | 6 | 12 | 0 | 12 | 13 | 20 | 21 | 25 | 10 | 0 | 0 | 0 | 24 | 0 | 0 | 17
8 | CC(=O)Nc1n[nH]c2ncc(-c3ccccc3)cc12 [SB-548492] | 0 | 10 | 41 | 0 | 1 | 5 | 15 | 6 | 9 | 37 | 28 | 23 | 25 | 0 | 8 | 17 | 0 | 18 | 0 | 9
